Reference: PubChem BioAssay (EPA / NIEHS)
Several values for one entry are separate records, joined by “and”; a condition that tells them apart may be missing. Equal values may be shown once. Results filed as inconclusive are left out. Activity calls are given as the source filed them. How the source made its calls, unless noted: active means hit-call score of the fitted dose curve at least 0.9, where 1 is the maximum; inconclusive means response in the unintended direction; inactive means score below 0.9.

Key:
[1] = ATG_M_19_TRANS: Attagene TRANS-FACTORIAL HepG2 Assay for M19 Transcription Factor (Internal Marker) (AID 2282974); details: HepG2 Attagene TRANS-FACTORIAL M19 internal marker reporter
In short: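 HepG2 cells transiently transfected with multiple GAL4-UAS reporter transcription units were exposed to chemicals for 24 h. Reporter mRNA was read by RT-PCR, 6-FAM primer extension, HpaI digestion and capillary electrophoresis; gain of signal fitted relative to DMSO.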

[2] = target: Oxysterols receptor LXR-alpha (Homo sapiens) (UniProt Q13133); experiment: ATG_LXRa_TRANS: Attagene TRANS-FACTORIAL HepG2 Assay for human Liver X Receptor alpha (LXRa) (AID 2282980); details: HepG2 Attagene TRANS reporter, LXRa transactivation
Chain of Oxysterols receptor LXR-alpha (Homo sapiens) (Q13133 whole entry, looked up, the tested form may be a part): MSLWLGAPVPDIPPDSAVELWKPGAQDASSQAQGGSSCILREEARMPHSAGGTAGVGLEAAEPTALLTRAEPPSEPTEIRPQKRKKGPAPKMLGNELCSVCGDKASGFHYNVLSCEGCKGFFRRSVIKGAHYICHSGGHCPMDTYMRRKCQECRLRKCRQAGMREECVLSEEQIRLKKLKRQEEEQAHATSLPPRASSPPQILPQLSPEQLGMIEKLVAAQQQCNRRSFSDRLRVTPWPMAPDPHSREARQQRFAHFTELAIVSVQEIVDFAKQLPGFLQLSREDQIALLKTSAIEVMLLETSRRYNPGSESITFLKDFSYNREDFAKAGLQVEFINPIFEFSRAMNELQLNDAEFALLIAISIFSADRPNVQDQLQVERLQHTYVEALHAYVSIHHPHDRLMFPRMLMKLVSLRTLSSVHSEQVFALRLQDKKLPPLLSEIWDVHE
In short: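 Read-out: reporter transcript levels by RT-PCR plus capillary electrophoresis, fluorescence intensity. Transiently transfected HepG2, exogenous NR-GAL4 chimera, GAL4-UAS reporters; 24 h compound exposure. Activity = increase over DMSO negative control.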

[3] = ATG_M_32_TRANS: Attagene TRANS-FACTORIAL HepG2 Assay for M32 Transcription Factor (Internal Marker) (AID 2282984); details: HepG2 Attagene TRANS M32 internal marker reporter;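 further: transcript level of a background control reporter unit measured by RT-PCR and capillary electrophoresis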
In short: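 Human hepatoma HepG2, transient MRTU transfection, 24 h treatment. RNA → RT-PCR → fluorescent primer extension → HpaI digest (2 h, 37 C) → CE. Positive-direction fit vs DMSO.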

[4] = target: Nuclear receptor subfamily 4 group A member 2 (Homo sapiens) (UniProt P43354); experiment: ATG_NURR1_TRANS: Attagene TRANS-FACTORIAL HepG2 Assay for human Nuclear Receptor Related Protein 1 (NURR1) (AID 2282985); details: HepG2 Attagene TRANS reporter, mRNA readout
Chain of Nuclear receptor subfamily 4 group A member 2 (Homo sapiens) (P43354 whole entry, looked up): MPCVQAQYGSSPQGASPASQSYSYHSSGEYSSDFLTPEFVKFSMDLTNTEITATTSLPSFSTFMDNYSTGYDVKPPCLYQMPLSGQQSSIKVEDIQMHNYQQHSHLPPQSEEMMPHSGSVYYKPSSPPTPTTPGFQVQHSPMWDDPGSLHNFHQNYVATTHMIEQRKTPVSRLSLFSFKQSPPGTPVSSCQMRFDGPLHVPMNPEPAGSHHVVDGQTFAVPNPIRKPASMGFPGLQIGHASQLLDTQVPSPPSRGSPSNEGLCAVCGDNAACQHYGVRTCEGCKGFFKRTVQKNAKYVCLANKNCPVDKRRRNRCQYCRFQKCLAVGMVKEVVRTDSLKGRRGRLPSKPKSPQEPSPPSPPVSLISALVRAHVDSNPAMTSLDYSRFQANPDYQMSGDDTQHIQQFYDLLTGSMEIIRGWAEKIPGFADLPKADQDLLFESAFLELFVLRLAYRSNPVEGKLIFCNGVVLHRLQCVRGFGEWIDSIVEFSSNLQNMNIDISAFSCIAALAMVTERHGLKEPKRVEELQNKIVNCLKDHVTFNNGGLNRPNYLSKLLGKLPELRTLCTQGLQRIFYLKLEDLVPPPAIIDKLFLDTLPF
In short: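 After 24 h chemical dosing, total RNA from transiently transfected HepG2 cells was reverse-transcribed and reporter cDNA PCR-amplified, FAM-labelled and analysed by capillary electrophoresis. Activity fitted in positive direction, DMSO as negative control.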

[5] = target: human Peroxisome Proliferator-activated Receptor delta (PPARd), PPARD (gene 5467) (UniProt Q03181); experiment: ATG_PPARd_TRANS: Attagene TRANS-FACTORIAL HepG2 Assay for human Peroxisome Proliferator-activated Receptor delta (PPARd) (AID 2283002)
Chain of human Peroxisome Proliferator-activated Receptor delta (PPARd), PPARD (gene 5467) (Q03181 whole entry, looked up, the tested form may be a part): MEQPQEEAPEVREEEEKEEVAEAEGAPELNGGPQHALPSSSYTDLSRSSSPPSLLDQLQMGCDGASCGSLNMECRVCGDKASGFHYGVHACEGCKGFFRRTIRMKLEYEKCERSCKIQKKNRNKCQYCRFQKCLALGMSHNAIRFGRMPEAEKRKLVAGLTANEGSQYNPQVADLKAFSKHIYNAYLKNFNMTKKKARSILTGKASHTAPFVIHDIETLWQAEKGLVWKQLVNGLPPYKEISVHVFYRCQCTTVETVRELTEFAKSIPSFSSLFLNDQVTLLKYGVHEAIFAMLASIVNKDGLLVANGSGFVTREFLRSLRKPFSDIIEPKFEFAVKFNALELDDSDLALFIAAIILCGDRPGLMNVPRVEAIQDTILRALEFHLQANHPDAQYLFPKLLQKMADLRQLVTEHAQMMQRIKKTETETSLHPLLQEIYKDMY
In short: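 HepG2 cells transiently transfected with multiplexed GAL4-UAS reporter units and exogenous chimeric NR-Gal4 proteins; 24 h compound exposure. Reporter mRNA measured by RT-PCR, 6-FAM labelling, HpaI digestion and capillary electrophoresis; gain of signal versus DMSO.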

[6] = target: human RAR-related Orphan Receptor beta (RORb), RORB (gene 6096) (UniProt Q92753); experiment: ATG_RORb_TRANS: Attagene TRANS-FACTORIAL HepG2 Assay for human RAR-related Orphan Receptor beta (RORb) (AID 2283010)
Chain of human RAR-related Orphan Receptor beta (RORb), RORB (gene 6096) (Q92753 whole entry, looked up, the tested form may be a part): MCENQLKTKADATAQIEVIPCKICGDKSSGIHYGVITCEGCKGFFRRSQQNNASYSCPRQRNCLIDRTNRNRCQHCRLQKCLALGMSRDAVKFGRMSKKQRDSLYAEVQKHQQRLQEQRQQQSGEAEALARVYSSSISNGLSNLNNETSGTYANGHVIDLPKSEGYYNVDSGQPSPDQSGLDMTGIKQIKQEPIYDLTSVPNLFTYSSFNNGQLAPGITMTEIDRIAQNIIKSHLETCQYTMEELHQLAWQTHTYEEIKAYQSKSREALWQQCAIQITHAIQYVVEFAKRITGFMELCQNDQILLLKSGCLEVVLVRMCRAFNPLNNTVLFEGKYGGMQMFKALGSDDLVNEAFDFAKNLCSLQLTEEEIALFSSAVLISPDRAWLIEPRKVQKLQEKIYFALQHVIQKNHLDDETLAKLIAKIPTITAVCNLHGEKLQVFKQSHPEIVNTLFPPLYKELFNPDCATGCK
In short: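 HepG2 cells transiently transfected with GAL4-UAS reporter units expressing chimeric NR-Gal4 protein; reporter mRNA measured 24 h after dosing by RT-PCR, 6-FAM labelling and capillary electrophoresis. Gain-of-signal fitted relative to DMSO baseline.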

[7] = target: human RAR-related Orphan Receptor gamma (RORg), RORC (gene 6097) (UniProt P51449); experiment: ATG_RORg_TRANS: Attagene TRANS-FACTORIAL HepG2 Assay for human RAR-related Orphan Receptor gamma (RORg) (AID 2283011);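 on AC50: potency for induction of reporter transcripts above DMSO so activators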
Chain of human RAR-related Orphan Receptor gamma (RORg), RORC (gene 6097) (P51449 whole entry, looked up, the tested form may be a part): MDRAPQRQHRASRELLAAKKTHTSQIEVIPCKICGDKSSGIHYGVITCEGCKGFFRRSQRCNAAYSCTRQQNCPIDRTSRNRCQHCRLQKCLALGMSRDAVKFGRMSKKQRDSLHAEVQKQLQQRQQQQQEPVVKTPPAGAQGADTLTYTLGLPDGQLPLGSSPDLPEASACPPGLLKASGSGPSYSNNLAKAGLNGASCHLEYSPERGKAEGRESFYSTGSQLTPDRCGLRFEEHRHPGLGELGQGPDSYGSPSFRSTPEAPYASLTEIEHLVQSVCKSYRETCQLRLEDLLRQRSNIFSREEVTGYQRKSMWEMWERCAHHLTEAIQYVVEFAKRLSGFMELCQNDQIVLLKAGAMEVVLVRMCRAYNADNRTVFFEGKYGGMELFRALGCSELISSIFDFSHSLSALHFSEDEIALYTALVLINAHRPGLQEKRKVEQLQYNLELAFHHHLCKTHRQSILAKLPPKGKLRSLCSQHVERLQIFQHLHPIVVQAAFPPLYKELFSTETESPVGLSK
In short: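 Transient MRTU transfection of HepG2 (TRANS format, exogenous NR-Gal4 chimera). 24 h dosing. Total RNA → oligo(dT) RT → PCR → 6-FAM labelling → HpaI cut → CE. Gain vs DMSO.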

[8] = TOX21_p53_BLA_p2_viability: Viability Assessment in the Tox21 HCT-116 p53 Agonism Beta-lactamase Assay, Phase 2 (AID 2283591);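 further: compound exposure lasted 16 h at 37 °C; actives lower the ATP signal meaning cytotoxicity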
In short: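 HCT-116 p53-bla cells (4000/well) rested 5 h at 37C, then received compounds in DMSO (217-fold dilution) for 16 h at 37C, 5% CO2. After the CCF4 read, CellTiter-Glo was added; ATP luminescence was read after 30 min at room temperature.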

[9] = TOX21_p53_BLA_p3_viability: Viability Assessment in the Tox21 HCT-116 p53 Agonism Beta-lactamase Assay, Phase 3 (AID 2283593);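 further: cells exposed to compound for 16 h before reading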
In short: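 HCT-116 cells (4000/well) rested 5 h at 37C, then got DMSO compounds by pin tool (217-fold dilution) for 16 h at 37C, 5% CO2. After the bla read, CellTiter-Glo was added and luminescence read at 30 min, room temperature.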

[10] = TOX21_p53_BLA_p4_viability: Viability Assessment in the Tox21 HCT-116 p53 Agonism Beta-lactamase Assay, Phase 4 (AID 2283597);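 further: hits lower the luminescence signal meaning cytotoxicity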
In short: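 We seeded HCT116 p53 reporter cells at 4000/well and waited 5 h. We then added compounds in DMSO at a 217-fold dilution and incubated for 16 h. Viability was read as CellTiter-Glo luminescence after 30 min at RT.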

[11] = ACEA_ER_AUC_viability: ACEA Biosciences xCELLigence Real-Time Cell Analysis on Estrogen Receptor Agonism for Viability (AID 2283782);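 further: continuous compound exposure with impedance area under curve over 80 h; hit means loss of impedance signal meaning reduced cell growth or viability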
In short: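 T-47D human breast cells in phenol red-free RPMI1640 with 10% charcoal-stripped FBS were dosed with an 8-point 1:4 dilution series from 100 uM top final concentration, in duplicate. Impedance-based growth was followed for 80 h; AUC analysed versus DMSO.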

[12] = CCTE_Harrill_HTTr_Viability_MCF7: CCTE's 6-hour Cell Viability Assessment for the High-Throughput Transcriptomics (HTTr) Platform, in MCF-7 cells cultured in DMEM + 10% fetal bovine serum, Harrill Lab (AID 2284010; active means hit-call score of the fitted dose curve at least 0.9, where 1 is the maximum; inactive means score below 0.9)
In short: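 MCF-7 cells in DMEM + 10% FBS, 384-well, exposed 6 h to an eight-point dilution series. Membrane integrity scored by high-content imaging of propidium iodide exclusion; bidirectional fit versus DMSO.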

[13] = CCTE_Harrill_HTTr_Apoptosis_MCF7: CCTE's 6-hour Apoptosis Assessment for the High-Throughput Transcriptomics (HTTr) Platform, in MCF-7 cells cultured in DMEM + 10% fetal bovine serum, Harrill Lab (AID 2284011; active means hit-call score of the fitted dose curve at least 0.9, where 1 is the maximum; inactive means score below 0.9)
In short: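 Read-out: CellEvent Caspase 3/7 Green signal by high content imaging, gain-of-signal indicating apoptosis. MCF-7 cells, DMEM + 10% FBS, eight-point dilution series, 6 h exposure. Curves fitted bidirectionally relative to DMSO negative control.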

[14] = target: Retinoic acid receptor alpha (Homo sapiens) (UniProt P10276); experiment: ATG_DR5_RAR_CIS: Attagene CIS-FACTORIAL HepG2 Assay for human Retinoic Acid Receptor Alpha (RARE), DR5 submotif (AID 2282934; active means hit-call score of the fitted dose curve at least 0.9, where 1 is the maximum; inactive means score below 0.9); details: HepG2 Attagene cis-factorial RARE DR5 reporter, mRNA; actives raise or lower the signal
Chain of Retinoic acid receptor alpha (Homo sapiens) (P10276 whole entry, looked up): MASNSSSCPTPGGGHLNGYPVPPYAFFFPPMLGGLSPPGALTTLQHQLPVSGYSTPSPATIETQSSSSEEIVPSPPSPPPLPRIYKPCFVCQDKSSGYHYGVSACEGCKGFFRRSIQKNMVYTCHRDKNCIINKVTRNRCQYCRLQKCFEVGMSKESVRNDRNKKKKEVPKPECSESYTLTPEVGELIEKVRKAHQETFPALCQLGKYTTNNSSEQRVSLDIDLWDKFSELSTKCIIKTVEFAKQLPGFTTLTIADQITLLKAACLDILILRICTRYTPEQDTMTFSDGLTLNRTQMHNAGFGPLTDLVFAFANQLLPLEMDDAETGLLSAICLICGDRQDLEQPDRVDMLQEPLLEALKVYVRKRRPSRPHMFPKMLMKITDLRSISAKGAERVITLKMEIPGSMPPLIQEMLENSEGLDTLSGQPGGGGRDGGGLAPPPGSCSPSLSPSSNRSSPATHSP
In short: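 HepG2 cells transiently transfected with multiplexed reporter units under cis (DR5 RARE) promoters, so endogenous transcription factor activity is measured. After 24 h compound exposure, reporter mRNA is quantified by RT-PCR with fluorescent labelling and capillary electrophoresis; bidirectional fitting versus DMSO.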

[15] = target: Bile acid receptor (Homo sapiens) (UniProt Q96RI1); experiment: ATG_IR1_CIS: Attagene CIS-FACTORIAL HepG2 Assay for human Nuclear Receptor Subfamily 1 Group H Member 4 (NR1H4), IR1 submotif (AID 2282946; active means hit-call score of the fitted dose curve at least 0.9, where 1 is the maximum; inactive means score below 0.9); details: IR1 reporter transcription, actives raise or lower the signal
Chain of Bile acid receptor (Homo sapiens) (Q96RI1 whole entry, looked up): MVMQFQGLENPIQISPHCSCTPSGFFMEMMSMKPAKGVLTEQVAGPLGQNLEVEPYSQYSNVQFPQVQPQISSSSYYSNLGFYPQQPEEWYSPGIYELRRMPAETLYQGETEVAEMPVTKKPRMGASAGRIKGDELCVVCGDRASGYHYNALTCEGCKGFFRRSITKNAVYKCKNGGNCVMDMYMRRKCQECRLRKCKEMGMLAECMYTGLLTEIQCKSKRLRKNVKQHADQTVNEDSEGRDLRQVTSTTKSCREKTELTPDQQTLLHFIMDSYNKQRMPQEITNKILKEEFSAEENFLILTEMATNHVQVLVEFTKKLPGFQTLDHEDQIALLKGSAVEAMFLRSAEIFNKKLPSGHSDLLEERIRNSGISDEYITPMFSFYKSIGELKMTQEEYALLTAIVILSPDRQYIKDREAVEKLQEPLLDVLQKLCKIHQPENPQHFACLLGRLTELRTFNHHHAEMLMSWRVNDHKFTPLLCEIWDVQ
In short: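 Transient MRTU transfection, HepG2; 24 h dosing; RNA → RT-PCR → 6-FAM primer extension → HpaI digest → capillary electrophoresis fluorescence. Gain/loss of signal fitted relative to DMSO.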

[16] = target: Nuclear receptor subfamily 1 group I member 3 (Homo sapiens) (UniProt Q14994); experiment: ATG_CAR_TRANS: Attagene TRANS-FACTORIAL HepG2 Assay for human Constitutive Androstane Receptor (CAR) (AID 2282969); details: HepG2 Attagene TRANS-FACTORIAL CAR reporter;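 further: activators raise reporter mRNA above DMSO so AC50 marks induction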
Chain of Nuclear receptor subfamily 1 group I member 3 (Homo sapiens) (Q14994 whole entry, looked up, the tested form may be a part): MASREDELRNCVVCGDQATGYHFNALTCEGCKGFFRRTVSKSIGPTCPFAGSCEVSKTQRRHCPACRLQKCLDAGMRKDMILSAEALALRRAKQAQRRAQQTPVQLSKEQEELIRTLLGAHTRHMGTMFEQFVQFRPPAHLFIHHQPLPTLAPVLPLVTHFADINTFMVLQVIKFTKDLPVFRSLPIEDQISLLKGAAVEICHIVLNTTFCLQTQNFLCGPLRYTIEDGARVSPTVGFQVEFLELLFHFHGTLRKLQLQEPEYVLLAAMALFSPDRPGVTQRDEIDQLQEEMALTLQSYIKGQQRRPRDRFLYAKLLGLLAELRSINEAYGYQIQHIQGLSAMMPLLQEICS
In short: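 HepG2 cells transiently transfected with multiplexed GAL4-UAS reporter units expressing chimeric NR-Gal4 proteins; compound exposure 24 h. Reporter mRNA measured by RT-PCR, 6-FAM labelling, HpaI digestion and capillary electrophoresis; gain-of-signal fitted against DMSO baseline.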

[17] = target: human Thyroid Receptor alpha (THRa1), THRA (gene 7067) (UniProt P10827); experiment: ATG_THRa1_TRANS: Attagene TRANS-FACTORIAL HepG2 Assay for human Thyroid Receptor alpha (THRa1) (AID 2283014)
Chain of human Thyroid Receptor alpha (THRa1), THRA (gene 7067) (P10827 whole entry, looked up, the tested form may be a part): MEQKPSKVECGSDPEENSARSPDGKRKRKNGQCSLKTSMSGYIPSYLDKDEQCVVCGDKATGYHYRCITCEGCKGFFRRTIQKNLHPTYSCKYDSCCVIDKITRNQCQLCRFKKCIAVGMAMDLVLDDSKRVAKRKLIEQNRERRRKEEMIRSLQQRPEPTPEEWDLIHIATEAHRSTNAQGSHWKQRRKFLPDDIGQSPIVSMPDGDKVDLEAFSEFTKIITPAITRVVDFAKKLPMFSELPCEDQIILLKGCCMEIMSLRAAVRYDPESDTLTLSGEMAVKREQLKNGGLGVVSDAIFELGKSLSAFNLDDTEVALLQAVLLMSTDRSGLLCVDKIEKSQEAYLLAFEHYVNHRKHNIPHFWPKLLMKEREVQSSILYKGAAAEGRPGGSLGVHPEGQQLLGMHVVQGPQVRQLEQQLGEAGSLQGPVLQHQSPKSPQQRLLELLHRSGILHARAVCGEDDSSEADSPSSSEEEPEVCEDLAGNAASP
In short: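 Transient HepG2 transfection, NR-Gal4 chimera driving GAL4-UAS reporters; 24 h compound exposure; total RNA, oligo(dT) RT, PCR, fluorescent primer extension, capillary electrophoresis. Upward direction vs DMSO control.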

[18] = ATG_GAL4_TRANS: Attagene TRANS-FACTORIAL HepG2 Assay for GAL4 (Internal Marker) (AID 2282976); details: HepG2 Attagene TRANS GAL4 internal marker reporter
In short: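 RT-PCR/capillary electrophoresis readout of reporter mRNA. HepG2, transient MRTU transfection (GAL4-UAS reporters), 24 h compound exposure. Background-control endpoint, positive direction vs DMSO baseline.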

[19] = target: Oxysterols receptor LXR-beta (Homo sapiens) (UniProt P55055); experiment: ATG_LXRb_TRANS: Attagene TRANS-FACTORIAL HepG2 Assay for human Liver X Receptor beta (LXRb) (AID 2282981); details: HepG2 Attagene TRANS GAL4-LXRb reporter, mRNA
Chain of Oxysterols receptor LXR-beta (Homo sapiens) (P55055 whole entry, looked up, the tested form may be a part): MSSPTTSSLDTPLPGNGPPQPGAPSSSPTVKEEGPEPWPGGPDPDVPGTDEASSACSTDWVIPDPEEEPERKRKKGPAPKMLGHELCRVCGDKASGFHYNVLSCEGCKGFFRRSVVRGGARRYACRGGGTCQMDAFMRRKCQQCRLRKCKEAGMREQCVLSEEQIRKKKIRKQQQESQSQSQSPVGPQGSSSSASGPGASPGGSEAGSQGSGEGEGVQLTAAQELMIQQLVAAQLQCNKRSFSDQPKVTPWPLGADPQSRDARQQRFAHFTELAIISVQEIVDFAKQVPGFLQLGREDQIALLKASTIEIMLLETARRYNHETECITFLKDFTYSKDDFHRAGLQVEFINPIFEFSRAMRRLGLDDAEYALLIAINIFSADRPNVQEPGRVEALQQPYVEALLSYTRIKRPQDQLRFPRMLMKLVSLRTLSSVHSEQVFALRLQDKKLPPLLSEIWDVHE
In short: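 In this TRANS format, exogenous chimeric NR-Gal4 protein activity, not endogenous factors, drives reporter expression in transfected human HepG2 cells. Exposure lasted 24 h; reporter mRNA was read by fluorescent capillary electrophoresis.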

[20] = ATG_PPRE_CIS: Attagene CIS-FACTORIAL HepG2 Assay for human Peroxisome Proliferator-activated Response Element (PPRE) (AID 2282958; active means hit-call score of the fitted dose curve at least 0.9, where 1 is the maximum; inactive means score below 0.9); details: HepG2 PPRE cis-element reporter, Attagene transcription factor profiling; actives raise or lower the signal
In short: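 HepG2 cells transiently transfected with multiplexed cis-element reporter units measure endogenous transcription factor activity. After 24 h compound exposure, reporter mRNA is quantified by RT-PCR, 6-FAM labeling, HpaI digestion and capillary electrophoresis; bidirectional fits are made against DMSO baseline.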

Measured: AC50

CC(C)(C)C(=O)CCl
active: [4] 135 µM | [7] 134 µM
not listed: [14] | [15] | [16] | [17] | [18] | [19] | [20]
inactive: all other assays above

CC(C)(O)C#N
inactive: [14] | [15] | [16] | [2] | [4] | [8] | [9] | [10] | [11] | [12] | [13]

CC[N+](=O)[O-]
inactive: [14] | [16] | [4] | [5] | [17] | [8] | [9]

COc1cc(OC)c(OC)cc1C=O
inactive: [1] | [18] | [3] | [4] | [8] | [9] | [10]

O=C1C=CC(=O)C=C1
inactive: [16] | [19] | [4] | [6] | [17] | [8] | [10] | [12] | [13]
active: [9] 72.3 µM and 76.5 µM | [11] 73.5 µM

NNc1ccccc1
inactive: [16] | [19] | [3] | [4] | [17] | [11]

Oc1ccc(Cl)cc1
inactive: [14] | [20] | [16] | [2] | [7] | [17] | [8] | [10] | [11] | [12] | [13]

O=S(=O)(c1ccccc1)c1ccccc1
not listed: [3] | [4] | [5] | [6] | [7] | [9] | [16]
inactive: all other assays above

Nc1ccc(Cl)c(Cl)c1
inactive: [20] | [19] | [3] | [7] | [17] | [8] | [9] | [10] | [12] | [13]

C=C(Cl)CCl
inactive: [14] | [1] | [18] | [2] | [19] | [3] | [6] | [7] | [17] | [10]

S=c1[nH]c2ccccc2[nH]1
inactive: [14] | [16] | [18] | [4] | [8] | [9] | [10] | [11]

CCCCCCCCCCCCCCCC[N+](C)(C)C
active: [11] 10.9 µM
inactive: [20] | [16] | [18] | [2] | [4] | [5] | [6] | [7]

ClC1=C(Cl)[C@]2(Cl)[C@@H]3[C@@H](Cl)[C@H](Cl)C[C@@H]3[C@@]1(Cl)C2(Cl)Cl
inactive: [14] | [15] | [16] | [1] | [3] | [6] | [17] | [11]
